# Rows were chosen to be rich in hits. Some 0.9% of all compounds tested hit in one or more screens of this group.
# PPARg SRC2 recr – agonists of PPARg-SRC-2 recruitment, primary screen, biochemical, HTS | PPARgamma LBD-SRC-2 recruitment | activation, % at 8 µM | 200,000 tested, 0.34% active | AID 1032, 2008; in the data active = activation above about 22%
# Target sequence (P37231 whole entry, looked up, the tested form may be a part): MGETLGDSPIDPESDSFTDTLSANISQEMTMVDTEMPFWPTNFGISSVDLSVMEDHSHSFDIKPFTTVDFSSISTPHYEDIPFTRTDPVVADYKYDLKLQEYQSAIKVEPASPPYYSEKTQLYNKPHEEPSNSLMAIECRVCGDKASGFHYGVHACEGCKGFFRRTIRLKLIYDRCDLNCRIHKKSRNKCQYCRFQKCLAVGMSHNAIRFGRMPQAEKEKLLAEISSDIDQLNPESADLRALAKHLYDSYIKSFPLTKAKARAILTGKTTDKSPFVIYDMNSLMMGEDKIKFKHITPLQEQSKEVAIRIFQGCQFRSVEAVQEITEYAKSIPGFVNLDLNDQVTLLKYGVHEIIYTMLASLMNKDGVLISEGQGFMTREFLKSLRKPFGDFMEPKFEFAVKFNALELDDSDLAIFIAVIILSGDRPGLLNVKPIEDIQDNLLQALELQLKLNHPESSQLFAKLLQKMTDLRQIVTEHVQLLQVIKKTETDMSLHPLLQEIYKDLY
# TR-FRET SRC-2 ct – TR-FRET signal artefacts, primary screen, artefact control for PPARgamma SRC-2 agonist project, biochemical | TR-FRET artefact counter-screen; stronger effect = higher value | TR-FRET ratio at 8 µM | 200,000 tested, 0.4% active | AID 1049, 2008
# SRC1 TRFRET art – TR-FRET detection interference compounds, primary screen, artefact control for PPARgamma SRC-1 recruitment agonists, biochemical, TR-FRET emission ratio; TR-FRET detection artefact counter-screen; stronger effect = higher value; TR-FRET ratio at 8 µM; 99,000 tested, 0.34% active; in the data active = TR-FRET ratio above about 2300
# SRC3 TRFRET art – TR-FRET detection interference compounds, artefact control for PPARgamma SRC-3 recruitment agonists, biochemical, TR-FRET ratio; TR-FRET artefact counter-screen, PPARgamma/SRC-3 format; stronger effect = higher value; TR-FRET ratio at 8 µM; 99,000 tested, 0.39% active
# PPARg SRC3 recr – PPARgamma agonists recruiting SRC-3 coactivator, primary screen, biochemical; Peroxisome proliferator-activated receptor gamma (Homo sapiens), P37231; biochemical PPARgamma/SRC-3 coactivator recruitment assay; activation, % at 8 µM; 200,000 tested, 0.26% active; in the data active = activation above about 23%
# PPARg SRC1 recr – PPARgamma agonists recruiting SRC-1 coactivator, primary screen, biochemical; Peroxisome proliferator-activated receptor gamma (Homo sapiens), P37231; PPARgamma-SRC-1 coactivator recruitment biochemical assay; activation, % at 8 µM; 200,000 tested, 0.41% active; in the data active = activation above about 19%
# PPARg SRC2 ag – agonists of PPARgamma SRC-2 coactivator recruitment, confirmation, biochemical, HTS; biochemical SRC-2 recruitment by PPARgamma; activation, % at 8 µM; 790 tested, 52% active; shares compounds with PPARg SRC3 recr; in the data active = activation above about 22%
# PPARg SRC1 ag – PPARgamma agonists recruiting SRC-1 coactivator, confirmation, biochemical; shares compounds with PPARg SRC3 recr; PPARgamma–SRC-1 coactivator recruitment biochemical assay; activation, % at 8 µM; 790 tested, 43% active; AID 1300, 2008; in the data active = activation above about 20%
# PPARg SRC3 ag – PPARgamma-driven SRC-3 coactivator recruitment agonists, confirmation, biochemical; shares compounds with PPARg SRC3 recr; biochemical PPARgamma-SRC-3 coactivator recruitment, agonist mode; activation, % at 8 µM; AID 1301, 2008; 790 tested, 29% active; in the data active = activation above about 24%
# Numbers stand for hits; 0 = inactive; - = not tested or not shown. Rule as the data show it, unless noted: active = TR-FRET ratio above about 2000; inactive = the rest.
SMILES,PPARg SRC2 recr,TR-FRET SRC-2 ct,SRC1 TRFRET art,SRC3 TRFRET art,PPARg SRC3 recr,PPARg SRC1 recr,PPARg SRC2 ag,PPARg SRC1 ag,PPARg SRC3 ag
Cc1cc2cc(CNC(=O)c3ccc(S(=O)(=O)N4CCOCC4)cc3)ccc2n1C,0,2210,-,-,45.0,30.9,35.4,29.1,0
COC(=O)c1ccc2c(=O)n(-c3ccccc3)c(=S)[nH]c2c1,0,0,0,0,0,0,-,-,-
Nc1ccc(Nc2nc(-c3ccncc3)cs2)cc1,0,0,-,-,33,0,0,0,0
Cc1nnc(NC(=O)c2sc3ccccc3c2Cl)s1,0,0,-,-,0,0,-,-,-
Cn1c(=O)cc(SCC(=O)N2CCN(c3ccccn3)CC2)c2ccccc21,55,2556,-,-,53,38,40,29,27
C#CCn1c(=NC(=O)c2ccc(Br)s2)sc2cccc(OC)c21,30,4015,-,-,33,24,46,32,26
CCCn1c(O)c(C=Nc2ccccc2)sc1=S,0,0,0,0,0,0,-,-,-
CC(=O)Sc1nc(-c2ccccc2)[nH]c1S(=O)(=O)c1ccc(C)cc1,0,0,0,0,37,22,0,21,0
CCOc1ncccc1C(=O)Nc1ccc(F)c(Cl)c1,0,0,0,0,0,0,-,-,-
N#CC1=C(N)OC2=C(CC/C2=C\c2ccc(F)cc2)C1c1ccc(F)cc1 (configuration not stated),0,0,0,0,0,0,-,-,-
COc1cc(/C=C(\C#N)C(=O)Nc2ccccc2C(=O)O)cc(Cl)c1OC,0,0,0,0,48.5,31.3,32.5,51.2,45.8
CCn1c(=O)cc(SCC(=O)Nc2cccc(C)n2)c2ccccc21,37,3523,3815,3307,38,58,48,32,34
NNc1nc2c(-c3ccc(Cl)cc3)nnn2c2ccccc12,0,0,0,0,0,0,-,-,-
N#Cc1cc2c(nc1SCc1ccc(Cl)cc1)CCCC2,0,0,-,-,0,0,-,-,-
COc1ccc(CNC(=O)CSc2cc(=O)n(C)c3ccccc23)cc1,26,2425,2843,2050,24,40,37,24,24
CCn1c(=O)cc(SCC(=O)N2CCN(C)CC2)c2ccccc21,34,2120,-,-,40,27,30,20,0
Cc1ccc(C=Nc2ccc(N(C)C)cc2)o1,101.6,3126,-,-,101.9,65.2,0,0,0
Cc1ccc(/C=C/C(=O)Nc2ccc(N(C)C)cc2)o1,25,0,0,0,0,25,0,0,0
Cc1nn(CC(=O)NCc2cc3ccccc3[nH]2)c(C)c1[N+](=O)[O-],0,0,0,0,0,0,-,-,-
CCn1c(SCC(=O)NNC(=O)c2ccc(OC)cc2)nnc1-c1cccnc1,0,0,0,0,0,0,-,-,-
CC(Cc1ccccc1)C(=O)N(C)Cc1cccnc1 (configuration not stated),0,0,0,0,0,0,-,-,-
CC1CC(C)(C)NC(=S)N1CCCC(=O)Nc1ccccc1F (configuration not stated),0,0,0,0,0,0,-,-,-
CCS(=O)(=O)Nc1ccc(-c2nnc(SCC(=O)c3cccc(OC)c3)o2)cc1,0,0,-,-,0,0,-,-,-
CCOc1ccccc1-c1n[nH]c(=S)o1,39,2292,-,-,50,28,43,30,28
CCOC(=O)N1CCC(NC(=O)CSc2cc(=O)n(CC)c3ccccc23)CC1,48,2762,-,-,45,55,38,27,25

# High-throughput results as filed in PubChem.
